Inconclusive results are not listed. Activity calls are given as the source filed them. Calls follow the shape of the dose curve; as a rule, active = well fitted curve in the direction sought with a large enough effect; inconclusive = small, poorly fitted or top-dose-only effect, or another doubt; inactive = no such curve, though single readings can be large; an effect the other way counts as inactive or inconclusive.
Columns and labels:
[1] = P-glycoprotein substrates identified in KB-8-5-11 adenocarcinoma cell line, qHTS therapeutic library screen (AID 1346987); also: nearly all actives have a fitted effect of over 65% in size; also: potency is read from the fitted curve at half-maximal effect
Outline: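 KB-8-5-11, a colchicine-selected P-gp-overexpressing KB-3-1 subline, was grown without colchicine for the assay. Cells were seeded at 500 cells/well, dosed in concentration-response and incubated 72 h at 37 degree C, 5% CO2. Viability was read by CellTiter-Glo luminescence.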

[2] = NS1 protein of Zika virus - qHTS assay to identify small molecule inhibitors in human HEK 293 cells (AID 1347053); also: nearly all actives have a fitted effect of over 55% in size; also: potency is read from the fitted curve at half-maximal effect
Outline: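 HEK 293; 20 h pre-culture, 37 C/5% CO2; cpd 1 h pre-infection; ZIKV MR766, MOI = 0.5, 24 h, 37 C; TR-FRET NS1 readout (two anti-NS1 Abs); norm. to no-virus vs infected.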

[3] = qHTS of pediatric cancer cell lines to identify multiple opportunities for drug repurposing: Primary screen for TC32 cells (AID 1347089); also: nearly all actives have a fitted effect of over 60% in size; also: potency is read from the fitted curve at half-maximal effect
Outline: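 Luminescent ATP read-out (CellTiter-Glo) of metabolically active TC32 cells after 48 h exposure. Concentration-response curves came from 11-point (MIPE, 0.78 nM–46 µM) or 8-point (NPC, 0.59 nM–46 µM) primary titrations; follow-up used 11 points.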

[4] = qHTS of pediatric cancer cell lines to identify multiple opportunities for drug repurposing: Primary screen for DAOY cells (AID 1347090); also: nearly all actives have a fitted effect of over 55% in size; also: potency is read from the fitted curve at half-maximal effect
Outline: (§1)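 Viability measured as metabolically active cells via CellTiter-Glo luminescence following 48 hours of compound exposure, 11-point dilutions in confirmatory testing. 500-1,000 cells/well plated 5 hours before dosing; controls were DMSO and 2.3 µM bortezomib.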

[5] = qHTS of pediatric cancer cell lines to identify multiple opportunities for drug repurposing: Primary screen for SJ-GBM2 cells (AID 1347091); also: potency is read from the fitted curve at half-maximal effect
Outline: as §1

[6] = qHTS of pediatric cancer cell lines to identify multiple opportunities for drug repurposing: Primary screen for A673 cells (AID 1347092); also: nearly all actives have a fitted effect of over 45% in size; also: potency is read from the fitted curve at half-maximal effect
Outline: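 Cell viability of A673 measured by CellTiter-Glo ATP luminescence after 48 hours compound exposure. Dilution series spanned 0.78 nM to 46 µM (MIPE, 11-point) or 0.59 nM to 46 µM (NPC, 8-point); bortezomib 2.3 uM positive control.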

[7] = qHTS of pediatric cancer cell lines to identify multiple opportunities for drug repurposing: Primary screen for SK-N-MC cells (AID 1347093); also: potency is read from the fitted curve at half-maximal effect
Outline: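 Metabolically active cells were quantified by ATP-dependent luminescence (CellTiter-Glo, 15 min at room temperature) following 48 h treatment. Cells had been plated at 500-1,000 per well and settled for 5 h beforehand.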

[8] = qHTS of pediatric cancer cell lines to identify multiple opportunities for drug repurposing: Primary screen for BT-37 cells (AID 1347094); also: potency is read from the fitted curve at half-maximal effect
Outline: (§2)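 Cells plated at 500-1,000/well in growth medium, compounds added after 5 h. MIPE tested at 11 points (from 0.78 nM), NPC at 8 points (from 0.59 nM). CellTiter-Glo luminescence after 48 h; concentration-response curves from primary screen.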

[9] = qHTS of pediatric cancer cell lines to identify multiple opportunities for drug repurposing: Primary screen for U-2 OS cells (AID 1347096); also: nearly all actives have a fitted effect of over 50% in size
Outline: (§3)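 Viability after 48 h compound treatment at 37C, 500-1,000 cells/well, read as ATP luminescence with CellTiter-Glo. Primary screens used 11-point (MIPE, 0.78 nM-46 µM) or 8-point (NPC, 0.59 nM-46 µM) final concentrations; follow-up screens used 11-point dilutions.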

[10] = qHTS of pediatric cancer cell lines to identify multiple opportunities for drug repurposing: Primary screen for Saos-2 cells (AID 1347097); also: nearly all actives have a fitted effect of over 40% in size; also: potency is read from the fitted curve at half-maximal effect
Outline: as §2

[11] = qHTS of pediatric cancer cell lines to identify multiple opportunities for drug repurposing: Primary screen for SK-N-SH cells (AID 1347098); also: nearly all actives have a fitted effect of over 65% in size; also: potency is read from the fitted curve at half-maximal effect
Outline: (§4)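 Cells (500-1,000/well) rested 5 h, then received compounds for 48 h; metabolically active cells were measured by CellTiter-Glo luminescence. Final concentrations spanned up to 46 µM (MIPE, 11-point) or 0.59 nM-46 µM (NPC, 8-point) in primary screens, 11-point in follow-ups.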

[12] = qHTS of pediatric cancer cell lines to identify multiple opportunities for drug repurposing: Primary screen for NB1643 cells (AID 1347099); also: nearly all actives have a fitted effect of over 50% in size; also: potency is read from the fitted curve at half-maximal effect
Outline: as §2

[13] = qHTS of pediatric cancer cell lines to identify multiple opportunities for drug repurposing: Primary screen for LAN-5 cells (AID 1347100); also: potency is read from the fitted curve at half-maximal effect
Outline: as §3

[14] = qHTS of pediatric cancer cell lines to identify multiple opportunities for drug repurposing: Primary screen for BT-12 cells (AID 1347101); also: nearly all actives have a fitted effect of over 25% in size; also: potency is read from the fitted curve at half-maximal effect
Outline: as §4

[15] = qHTS of pediatric cancer cell lines to identify multiple opportunities for drug repurposing: Primary screen for Rh18 cells (AID 1347102); also: nearly all actives have a fitted effect of over 65% in size; also: potency is read from the fitted curve at half-maximal effect
Outline: as §3

[16] = qHTS of pediatric cancer cell lines to identify multiple opportunities for drug repurposing: Primary screen for NB-EBc1 cells (AID 1347095)
Outline: as §2

Measured: Potency

COC(=O)C=CC(=O)OC
active: [4] 1.87 µM | [6] 7.43 µM | [7] 0.0037 µM | [11] 15.2 µM | [12] 7.43 µM
not listed: [16]
inactive: all other assays above

CCc1c(O)cc(O)c(C(=O)c2ccc(OCCN3CCOCC3)c(OC)c2)c1CC(=O)N(CCOC)CCOC
inactive: [1] | [2] | [9]
active: [3] 2.94 µM | [4] 14.8 µM | [5] 1.18 µM | [6] 0.935 µM | [7] 0.526 µM | [8] 1.09 µM | [11] 6.81 µM | [12] 0.935 µM | [13] 0.59 µM | [15] 1.32 µM

Cc1noc(-c2ccc(CSCCC(=O)O)cc2)c1NC(=O)OC(C)c1ccccc1Cl (configuration not stated)
not listed: [7] | [12]
inactive: all other assays above

O=C(c1ccc(F)cc1)N1CCC[C@H](c2nc(-c3ccc(F)cc3)no2)C1
active: [1] 0.118 µM | [11] 13.6 µM
not listed: [5]
inactive: all other assays above

CC1(C)O[C@@H]2C[C@H]3[C@@H]4CCC5=CC(=O)C=C[C@]5(C)[C@@H]4[C@@H](O)C[C@]3(C)[C@]2(C(=O)CO)O1
active: [7] 29.6 µM
not listed: [5] | [10] | [12] | [16]
inactive: all other assays above

CC(=O)NC(CS)C(=O)O (configuration not stated)
not listed: [5]
inactive: all other assays above

O=C(NNC(=O)c1ccc(CNS(=O)(=O)c2ccc(F)c(Cl)c2)cc1)c1ccccc1
not listed: [5] | [12]
inactive: all other assays above

CON=C(C(=O)N[C@@H]1C(=O)N2C(C(=O)O)=C(CSC(=O)c3ccco3)CS[C@H]12)c1csc(N)n1
active: [11] 13.6 µM
not listed: [6] | [7] | [8] | [10] | [12]
inactive: all other assays above

C=C(C)[C@@H]1CC[C@]2(C(=O)O)CC[C@]3(C)[C@H](CC[C@@H]4[C@@]5(C)CC[C@H](O)C(C)(C)[C@@H]5CC[C@]43C)[C@@H]12
active: [5] 18.7 µM | [10] 18.7 µM
not listed: [6] | [7] | [16]
inactive: all other assays above

OCCNC1CCCc2c1[nH]c1ccc(-c3ccccc3)cc21 (configuration not stated)
inactive: [3] | [4] | [12]
active: [1] 6.51 µM | [2] 20.9 µM | [5] 23.5 µM | [6] 23.5 µM | [8] 24.3 µM | [10] 18.7 µM | [13] 26.4 µM | [14] 30.6 µM | [15] 20.9 µM

Cc1cc(C(=O)NOCCO)c(Nc2ccc(I)cc2F)n(C)c1=O
inactive: [1] | [2] | [3] | [4] | [5] | [10] | [15]
active: [7] 0.662 µM | [11] 2.15 µM

COc1ccc([C@@H]2CNC(=O)C2)cc1OC1CCCC1
active: [4] 3.72 µM | [6] 0.743 µM | [7] 0.469 µM | [11] 3.04 µM | [12] 1.32 µM
inactive: [1] | [2] | [3] | [16] | [9] | [13]

CC1(C)CC(O)CC(C)(C)N1[O]
not listed: [5] | [8] | [16]
inactive: all other assays above

Reference: PubChem BioAssay (NCATS)
